One assay has as its target CCNA1. As to the kind of experiment: pooled miR-30 sensor sort-seq; sequence = guide strand. As to conditions: shRNA.
TAGAACTTTCAGAAGCAAGTGT came in with a sensor-assay potency score (higher = more potent) of 0.493. In the case of TGATATAGACAAACTCGTCTAC, the sensor-assay potency score (higher = more potent) stood at 0.267. On the same count and under the same terms, the value for TAACAGTTGTCGTTTTGTGTAT was -0.217. For TTTCACTTAATGAATACCCTGT, the sensor-assay potency score (higher = more potent) is 1.11. On to TTGCTTGCTGAGGTCGATGGGG, for which the sensor-assay potency score (higher = more potent) was -0.835. Regarding TTGTAAACAACATTAGTTGATC, the sensor-assay potency score (higher = more potent) is -0.494. Same read-out and setting: the figure for TAATTGCTTGCTGAGGTCGATG is -1.07. Same read-out and setting: the figure for TTTTGTGTATGTATCATCGGTG is 0.2; for TTAGCCAGGTTCTCAGTCCTGA it is -0.236.

In the next assay the target is CCNG1. The assay is described as above. The settings on record: shRNA.
For TTCAGTTGAGCTTCTAGTCTTT, the sensor-assay potency score (higher = more potent) worked out at 0.39.

Sequence TTGGCTGACATCTAGACTCCTG had a sensor-assay potency score (higher = more potent) of 0.244.

Turning to TTCAACTTCTGAACATTTGGTT, the sensor-assay potency score (higher = more potent) turned out to be 0.69.

As to TTTAGACAGGAATCTGTCCAGT, the sensor-assay potency score (higher = more potent) was -0.19. Still for that read-out and setting: the value for TTAGTCTTGCAGTCATTCTGAG was -0.381.

Regarding TTGACTTTCCAACACACCTTCT, the sensor-assay potency score (higher = more potent) was -0.557. The same measure, in the same setting: the value for TTGGATACAAGCTCTTGCCAGA was -0.511; that for TTTTAGACAGGAATCTGTCCAG was 0.0176; that for TTCTGTTAACTCTACACACTTC was -0.348. The same measure, in the same setting: the figure for TAGCATTTCACATTTAGGCTTT is 0.478; for TTCTATTGATTTTACAGCCAAA it is -1.32; for TTTGGATACAAGCTCTTGCCAG it is -0.48. As to TAGTCTCAAACCACAGACCTTT, the sensor-assay potency score (higher = more potent) is -0.816. Same read-out and setting: the figure for TTTGACTTTCCAACACACCTTC is 0.153.

In turn, TTAGCTTTGATTTGAATGCTTC returned a sensor-assay potency score (higher = more potent) of 0.215. Still for that read-out and setting: the figure for TACATTTGTGAAATGTTGCTTT is 0.17; for TTAACTCTACACACTTCTGTGC it is 0.175. As to TCTGAAGACATTCTATTCCTTC, the sensor-assay potency score (higher = more potent) was -0.269.

On to TTAGTCTCAAACCACAGACCTT, for which the sensor-assay potency score (higher = more potent) is -1.23. For TTCATTTTAGACAGGAATCTGT, the sensor-assay potency score (higher = more potent) was 0.0756.

Regarding TAGTCTTGCAGTCATTCTGAGG, the sensor-assay potency score (higher = more potent) is -1.44.

The values above are taken from the OligoGym collection.
Note: reference of the scale not given here.
